The record followed here is paper PMC7862700, “An all-to-all approach to the identification of sequence-specific readers for epigenetic DNA modifications on cytosine”.

Assay in all cases: DAPPL (digital affinity profiling via proximity ligation, sequencing); 10 mM Tris-HCl pH 7.5, 50 mM NaCl, 1 mM DTT, 4% glycerol, room temperature, 30 min; GST-TFs on glutathione beads, 16-mer random dsDNA library, 0.1% formaldehyde crosslink after washing; high values mean tight binding
The target in test [1] is T1, FEV (Homo sapiens, UniProt Q99581 1-238).
T1 sequence: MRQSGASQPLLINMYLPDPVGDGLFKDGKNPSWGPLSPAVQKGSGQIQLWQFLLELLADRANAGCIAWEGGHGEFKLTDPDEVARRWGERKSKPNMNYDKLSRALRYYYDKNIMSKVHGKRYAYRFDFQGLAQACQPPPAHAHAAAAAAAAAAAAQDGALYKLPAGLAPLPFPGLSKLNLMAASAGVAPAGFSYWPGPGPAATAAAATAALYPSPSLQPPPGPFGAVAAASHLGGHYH
To be noted: protein: recombinant; tags: N-terminal GST; dsDNA, one strand shown. Summed up:
(§1)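 Binding signal is defined as a hexamer's read frequency for one factor over its frequency for the tag-only sample. To obtain reads, GST-fused human transcription factors were expressed in yeast, captured on glutathione beads, barcoded with DNA and pooled with that sample. Pools met 200 nmole of a 16-mer random double-stranded DNA library in Tris/NaCl/DTT/glycerol buffer for 30 min at room temperature before washing, 0.1% formaldehyde crosslinking, proximity ligation (BsaI/T4 ligase, 1 h, 37 °C), PCR and Illumina NextSeq500 sequencing.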

The target in test [2] is ETV5 (Homo sapiens, UniProt P41161 1-510). To be noted: protein: recombinant; tags: N-terminal GST; dsDNA, one strand shown. Summed up: as §1
In test [3] the target is HSF1 (Homo sapiens, UniProt Q00613 1-529). To be noted: protein: recombinant; tags: N-terminal GST; chain copies: 3; dsDNA, one strand shown. Summed up: as §1
For test [4], the target named is T2, SPIC (Homo sapiens, UniProt Q8N5J4 1-248).
T2 sequence: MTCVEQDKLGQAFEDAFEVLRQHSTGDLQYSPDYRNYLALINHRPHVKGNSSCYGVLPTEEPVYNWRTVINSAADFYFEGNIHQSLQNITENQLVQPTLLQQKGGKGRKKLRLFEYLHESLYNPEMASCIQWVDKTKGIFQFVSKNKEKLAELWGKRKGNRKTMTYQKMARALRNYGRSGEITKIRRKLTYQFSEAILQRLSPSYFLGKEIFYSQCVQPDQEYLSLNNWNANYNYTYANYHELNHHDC
To be noted: protein: recombinant; tags: N-terminal GST; dsDNA, one strand shown. Summed up: as §1

Test [5] deals with ELF4 (Homo sapiens, UniProt Q99607 1-663). To be noted: protein: recombinant; tags: N-terminal GST; dsDNA, one strand shown. In short, it runs like this: as §1
For test [6], the target named is T3, ELK4 (Homo sapiens, UniProt P28324-2 1-405).
T3 sequence: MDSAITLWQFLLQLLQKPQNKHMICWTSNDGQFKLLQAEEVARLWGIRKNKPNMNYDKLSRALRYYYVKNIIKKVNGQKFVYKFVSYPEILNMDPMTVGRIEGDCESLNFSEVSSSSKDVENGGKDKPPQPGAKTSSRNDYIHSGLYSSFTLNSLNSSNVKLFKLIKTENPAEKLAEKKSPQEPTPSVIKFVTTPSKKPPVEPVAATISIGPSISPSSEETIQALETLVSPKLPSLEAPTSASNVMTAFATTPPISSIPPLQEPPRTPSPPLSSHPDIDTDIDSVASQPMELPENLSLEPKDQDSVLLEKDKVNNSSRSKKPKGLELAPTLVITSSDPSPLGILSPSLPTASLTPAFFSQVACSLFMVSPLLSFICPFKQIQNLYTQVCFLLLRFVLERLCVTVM
To be noted: protein: recombinant; tags: N-terminal GST; dsDNA, one strand shown. In short, it runs like this: as §1

For test [7], the target named is T4, ETV2 (Homo sapiens, UniProt O00321 1-342).
T4 sequence: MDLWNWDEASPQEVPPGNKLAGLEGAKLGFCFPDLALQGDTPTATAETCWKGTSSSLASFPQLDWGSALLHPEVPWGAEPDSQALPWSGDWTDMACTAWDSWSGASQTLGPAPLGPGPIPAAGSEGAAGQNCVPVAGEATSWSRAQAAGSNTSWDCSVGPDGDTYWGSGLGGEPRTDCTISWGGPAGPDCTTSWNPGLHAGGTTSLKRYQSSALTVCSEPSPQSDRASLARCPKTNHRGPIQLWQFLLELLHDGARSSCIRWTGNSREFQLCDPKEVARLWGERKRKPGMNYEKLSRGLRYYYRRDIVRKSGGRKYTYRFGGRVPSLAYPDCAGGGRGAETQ
To be noted: protein: recombinant; tags: N-terminal GST; dsDNA, one strand shown. In short, it runs like this:
as §1

The target in test [8] is T5, ELF3 (Homo sapiens, UniProt P78545 1-371).
T5 sequence: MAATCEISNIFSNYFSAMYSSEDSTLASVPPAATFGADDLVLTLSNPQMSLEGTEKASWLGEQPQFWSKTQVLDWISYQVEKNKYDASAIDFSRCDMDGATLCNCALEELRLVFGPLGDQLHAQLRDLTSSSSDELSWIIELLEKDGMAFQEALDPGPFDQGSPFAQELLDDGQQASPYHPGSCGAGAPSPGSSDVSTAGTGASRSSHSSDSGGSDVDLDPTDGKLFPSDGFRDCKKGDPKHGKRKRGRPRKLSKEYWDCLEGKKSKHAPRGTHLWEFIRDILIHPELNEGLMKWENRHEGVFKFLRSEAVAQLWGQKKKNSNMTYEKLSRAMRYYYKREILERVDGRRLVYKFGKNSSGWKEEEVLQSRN
The settings on record: protein: recombinant; tags: N-terminal GST; dsDNA, one strand shown. In short, it runs like this:
as §1

Test [9] concerns the target CRX (Homo sapiens, UniProt O43186 1-299). To be noted: protein: recombinant; tags: N-terminal GST; dsDNA, one strand shown. Summed up:
as §1

Test [10] addresses ETV1 (Homo sapiens, UniProt P50549 1-477). The settings on record: protein: recombinant; tags: N-terminal GST; dsDNA, one strand shown. Summed up: as §1
For test [11], the target named is T6, ERF (Homo sapiens, UniProt P50548 1-548).
T6 sequence: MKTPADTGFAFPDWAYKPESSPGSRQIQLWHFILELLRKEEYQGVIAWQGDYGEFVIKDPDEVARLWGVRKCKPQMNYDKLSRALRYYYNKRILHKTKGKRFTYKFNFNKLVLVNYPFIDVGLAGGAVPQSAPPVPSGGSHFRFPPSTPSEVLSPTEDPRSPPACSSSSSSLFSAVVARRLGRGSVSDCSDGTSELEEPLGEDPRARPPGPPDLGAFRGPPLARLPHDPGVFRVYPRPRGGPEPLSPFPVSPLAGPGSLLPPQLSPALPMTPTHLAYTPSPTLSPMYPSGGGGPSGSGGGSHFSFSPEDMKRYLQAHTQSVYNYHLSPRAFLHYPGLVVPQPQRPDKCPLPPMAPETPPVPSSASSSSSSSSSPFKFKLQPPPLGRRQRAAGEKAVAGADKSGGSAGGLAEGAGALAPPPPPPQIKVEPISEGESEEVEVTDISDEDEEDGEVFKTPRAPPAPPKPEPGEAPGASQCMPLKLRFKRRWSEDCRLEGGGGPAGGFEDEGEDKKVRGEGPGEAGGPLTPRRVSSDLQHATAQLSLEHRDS
The settings on record: protein: recombinant; tags: N-terminal GST; dsDNA, one strand shown. In short, it runs like this:
as §1

Test [12] addresses T7, ETV3L (Homo sapiens, UniProt Q6ZN32 1-361).
T7 sequence: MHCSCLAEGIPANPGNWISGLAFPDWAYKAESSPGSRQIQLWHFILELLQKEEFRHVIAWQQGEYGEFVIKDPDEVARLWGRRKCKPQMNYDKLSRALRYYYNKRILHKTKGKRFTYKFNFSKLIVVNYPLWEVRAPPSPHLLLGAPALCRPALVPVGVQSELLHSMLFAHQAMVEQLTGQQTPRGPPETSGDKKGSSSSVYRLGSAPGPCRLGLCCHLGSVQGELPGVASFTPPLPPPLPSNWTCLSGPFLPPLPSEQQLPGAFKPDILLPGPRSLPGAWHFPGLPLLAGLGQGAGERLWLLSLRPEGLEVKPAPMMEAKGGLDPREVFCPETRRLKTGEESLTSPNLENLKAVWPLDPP
To be noted: protein: recombinant; tags: N-terminal GST; dsDNA, one strand shown. In short, it runs like this:
as §1

In test [13] the target is T8, ETS2 (Homo sapiens, UniProt P15036 1-469).
T8 sequence: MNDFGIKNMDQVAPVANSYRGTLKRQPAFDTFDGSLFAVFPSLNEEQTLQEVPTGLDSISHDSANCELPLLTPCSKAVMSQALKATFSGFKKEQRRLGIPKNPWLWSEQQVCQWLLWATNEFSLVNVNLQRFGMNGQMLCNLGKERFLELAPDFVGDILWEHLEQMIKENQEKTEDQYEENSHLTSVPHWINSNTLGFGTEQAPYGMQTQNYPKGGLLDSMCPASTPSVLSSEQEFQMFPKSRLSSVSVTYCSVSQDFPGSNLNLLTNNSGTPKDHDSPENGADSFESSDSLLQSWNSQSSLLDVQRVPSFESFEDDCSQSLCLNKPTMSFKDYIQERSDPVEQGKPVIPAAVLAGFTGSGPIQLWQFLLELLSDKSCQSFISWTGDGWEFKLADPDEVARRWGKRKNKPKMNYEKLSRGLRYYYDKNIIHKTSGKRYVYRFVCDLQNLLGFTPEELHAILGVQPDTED
The settings on record: protein: recombinant; tags: N-terminal GST; dsDNA, one strand shown. In short, it runs like this:
as §1

Test [14] concerns the target T9, SPDEF (Homo sapiens, UniProt O95238 1-335).
T9 sequence: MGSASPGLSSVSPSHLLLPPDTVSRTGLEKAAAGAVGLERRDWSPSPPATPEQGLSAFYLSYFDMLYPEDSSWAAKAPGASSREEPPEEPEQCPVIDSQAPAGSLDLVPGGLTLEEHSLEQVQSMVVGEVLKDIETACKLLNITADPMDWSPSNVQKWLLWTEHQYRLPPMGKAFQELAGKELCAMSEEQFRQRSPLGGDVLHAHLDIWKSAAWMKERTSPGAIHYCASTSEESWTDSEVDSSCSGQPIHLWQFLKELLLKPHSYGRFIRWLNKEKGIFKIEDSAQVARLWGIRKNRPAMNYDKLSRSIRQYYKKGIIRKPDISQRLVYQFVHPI
The settings on record: protein: recombinant; tags: N-terminal GST; dsDNA, one strand shown. Summed up: as §1

Test [15] addresses T10, ETV7 (Homo sapiens, UniProt Q9Y603 1-341).
T10 sequence: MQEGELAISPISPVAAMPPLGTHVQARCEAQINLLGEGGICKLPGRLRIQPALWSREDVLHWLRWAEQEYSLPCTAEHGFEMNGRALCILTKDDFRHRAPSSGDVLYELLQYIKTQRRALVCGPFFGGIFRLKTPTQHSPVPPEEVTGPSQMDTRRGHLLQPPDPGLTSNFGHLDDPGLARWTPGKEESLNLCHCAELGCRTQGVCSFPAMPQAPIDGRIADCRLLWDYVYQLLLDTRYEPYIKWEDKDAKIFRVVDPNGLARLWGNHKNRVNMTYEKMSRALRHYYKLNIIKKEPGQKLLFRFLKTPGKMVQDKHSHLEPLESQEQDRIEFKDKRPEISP
The settings on record: protein: recombinant; tags: N-terminal GST; dsDNA, one strand shown. Summed up: as §1

Test [16] addresses T11, ELF5 (Homo sapiens, UniProt Q9UKW6-2 1-255).
T11 sequence: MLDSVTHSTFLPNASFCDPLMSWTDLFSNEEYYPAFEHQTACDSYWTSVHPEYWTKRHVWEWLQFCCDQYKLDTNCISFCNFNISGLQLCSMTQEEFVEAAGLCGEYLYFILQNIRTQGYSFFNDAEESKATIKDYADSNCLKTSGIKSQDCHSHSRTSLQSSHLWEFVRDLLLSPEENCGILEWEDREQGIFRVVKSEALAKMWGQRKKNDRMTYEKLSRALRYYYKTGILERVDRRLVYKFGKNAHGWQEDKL
To be noted: protein: recombinant; tags: N-terminal GST; dsDNA, one strand shown. Summed up:
as §1

For test [17], the target named is T12, ETV3 (Homo sapiens, UniProt P41162-2 1-143).
T12 sequence: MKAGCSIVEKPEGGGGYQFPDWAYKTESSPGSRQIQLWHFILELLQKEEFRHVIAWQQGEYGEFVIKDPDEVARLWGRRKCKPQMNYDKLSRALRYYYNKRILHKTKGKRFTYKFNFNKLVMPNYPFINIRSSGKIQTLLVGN
The settings on record: protein: recombinant; tags: N-terminal GST; dsDNA, one strand shown. Summed up: as §1

Test [18] deals with ETV6 (Homo sapiens, UniProt P41212 1-452). The settings on record: protein: recombinant; tags: N-terminal GST; dsDNA, one strand shown. In short, it runs like this:
as §1

Chain of ETV6 (P41212 whole entry): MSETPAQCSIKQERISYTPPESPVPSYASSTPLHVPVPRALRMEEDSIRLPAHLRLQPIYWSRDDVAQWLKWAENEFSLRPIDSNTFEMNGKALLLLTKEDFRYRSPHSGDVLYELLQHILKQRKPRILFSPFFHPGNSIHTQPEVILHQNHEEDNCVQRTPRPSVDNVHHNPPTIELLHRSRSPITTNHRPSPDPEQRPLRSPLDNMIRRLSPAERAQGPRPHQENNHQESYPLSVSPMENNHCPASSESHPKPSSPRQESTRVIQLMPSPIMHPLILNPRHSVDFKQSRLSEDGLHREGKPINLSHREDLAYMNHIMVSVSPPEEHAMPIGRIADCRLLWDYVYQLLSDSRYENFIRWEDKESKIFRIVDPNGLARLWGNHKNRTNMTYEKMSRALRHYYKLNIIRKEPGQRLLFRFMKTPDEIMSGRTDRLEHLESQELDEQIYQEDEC
Chain of HSF1 (Q00613 whole entry): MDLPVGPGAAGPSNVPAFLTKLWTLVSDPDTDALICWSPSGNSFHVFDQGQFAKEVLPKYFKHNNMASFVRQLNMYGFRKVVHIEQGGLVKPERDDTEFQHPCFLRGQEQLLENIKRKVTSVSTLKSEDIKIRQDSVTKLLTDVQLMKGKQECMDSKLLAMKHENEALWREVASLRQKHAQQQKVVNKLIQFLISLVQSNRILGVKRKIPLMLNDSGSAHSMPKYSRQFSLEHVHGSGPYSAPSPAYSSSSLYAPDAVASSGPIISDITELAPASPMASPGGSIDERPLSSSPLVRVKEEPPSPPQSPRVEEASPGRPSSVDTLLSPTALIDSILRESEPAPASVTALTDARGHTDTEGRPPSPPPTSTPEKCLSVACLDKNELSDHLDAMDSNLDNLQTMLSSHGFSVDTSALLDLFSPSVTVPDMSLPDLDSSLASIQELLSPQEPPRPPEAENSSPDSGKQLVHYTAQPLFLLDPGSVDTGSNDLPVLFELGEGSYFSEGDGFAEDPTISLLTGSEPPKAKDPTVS
Chain of ETV1 (P50549 whole entry): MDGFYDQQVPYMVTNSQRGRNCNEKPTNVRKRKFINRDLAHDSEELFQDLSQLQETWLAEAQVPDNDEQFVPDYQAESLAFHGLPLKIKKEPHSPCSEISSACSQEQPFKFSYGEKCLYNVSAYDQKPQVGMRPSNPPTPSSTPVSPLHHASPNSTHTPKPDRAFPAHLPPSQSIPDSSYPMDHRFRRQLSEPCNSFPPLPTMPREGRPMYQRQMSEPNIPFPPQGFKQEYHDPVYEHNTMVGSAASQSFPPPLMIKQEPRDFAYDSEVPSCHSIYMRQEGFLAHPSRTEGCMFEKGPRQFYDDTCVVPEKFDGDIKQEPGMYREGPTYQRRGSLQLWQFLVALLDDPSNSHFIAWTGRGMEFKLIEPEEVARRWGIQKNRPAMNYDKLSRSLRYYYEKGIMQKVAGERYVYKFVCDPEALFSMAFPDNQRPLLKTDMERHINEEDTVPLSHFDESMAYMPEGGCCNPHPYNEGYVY
Chain of ETV5 (P41161 whole entry): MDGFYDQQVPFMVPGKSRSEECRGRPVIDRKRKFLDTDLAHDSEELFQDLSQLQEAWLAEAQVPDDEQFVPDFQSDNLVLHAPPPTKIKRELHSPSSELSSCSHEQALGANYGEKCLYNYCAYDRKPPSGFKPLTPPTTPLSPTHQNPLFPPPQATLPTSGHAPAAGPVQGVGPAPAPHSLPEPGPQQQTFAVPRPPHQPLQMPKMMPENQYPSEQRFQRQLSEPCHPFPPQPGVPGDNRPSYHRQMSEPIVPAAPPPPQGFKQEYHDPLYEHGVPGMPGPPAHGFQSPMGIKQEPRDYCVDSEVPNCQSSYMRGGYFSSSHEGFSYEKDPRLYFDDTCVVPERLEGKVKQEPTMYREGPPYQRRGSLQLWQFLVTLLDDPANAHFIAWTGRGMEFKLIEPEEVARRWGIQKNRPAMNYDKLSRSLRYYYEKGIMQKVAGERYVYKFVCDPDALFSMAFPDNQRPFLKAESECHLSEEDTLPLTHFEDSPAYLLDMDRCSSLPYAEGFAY
Chain of ELF4 (Q99607 whole entry): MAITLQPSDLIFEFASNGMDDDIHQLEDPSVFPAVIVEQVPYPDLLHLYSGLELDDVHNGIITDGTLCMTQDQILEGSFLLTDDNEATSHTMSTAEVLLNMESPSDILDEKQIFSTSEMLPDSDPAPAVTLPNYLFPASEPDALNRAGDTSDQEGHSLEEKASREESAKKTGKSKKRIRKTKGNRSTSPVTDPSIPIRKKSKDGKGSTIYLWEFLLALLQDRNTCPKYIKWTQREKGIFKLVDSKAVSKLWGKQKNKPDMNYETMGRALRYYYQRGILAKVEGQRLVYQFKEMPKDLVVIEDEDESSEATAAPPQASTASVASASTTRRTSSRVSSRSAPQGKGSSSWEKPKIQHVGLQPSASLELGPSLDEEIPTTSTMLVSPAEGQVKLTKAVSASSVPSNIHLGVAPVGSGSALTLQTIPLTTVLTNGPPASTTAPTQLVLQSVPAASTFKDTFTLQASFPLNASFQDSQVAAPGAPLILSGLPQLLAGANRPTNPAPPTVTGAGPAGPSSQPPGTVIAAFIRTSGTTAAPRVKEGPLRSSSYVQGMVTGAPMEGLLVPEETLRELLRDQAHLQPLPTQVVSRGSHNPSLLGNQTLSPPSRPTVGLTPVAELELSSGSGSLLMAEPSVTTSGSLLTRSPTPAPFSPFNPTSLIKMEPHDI
Chain of CRX (O43186 whole entry): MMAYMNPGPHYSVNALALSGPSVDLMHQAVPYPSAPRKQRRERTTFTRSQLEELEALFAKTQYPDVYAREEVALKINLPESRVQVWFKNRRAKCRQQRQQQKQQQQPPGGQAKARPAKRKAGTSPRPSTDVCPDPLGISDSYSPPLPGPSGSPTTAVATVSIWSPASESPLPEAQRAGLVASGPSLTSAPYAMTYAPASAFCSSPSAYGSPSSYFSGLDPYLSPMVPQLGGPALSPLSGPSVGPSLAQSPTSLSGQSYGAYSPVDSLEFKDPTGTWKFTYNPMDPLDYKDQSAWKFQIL

In the case of TTGTTT, the binding signal in test [1] was 1.45 fold enrichment (6-mer frequency, TF over GST control); in [2] it was 1.53 fold enrichment (6-mer frequency, TF over GST control); in test [3], 1.24 fold enrichment (6-mer frequency, TF over GST control); in [4], 1.08 fold enrichment (6-mer frequency, TF over GST control); in [5], 1.44 fold enrichment (6-mer frequency, TF over GST control); in test [6] it was 1.61 fold enrichment (6-mer frequency, TF over GST control). Further, the binding signal was 1.32 fold enrichment (6-mer frequency, TF over GST control) in test [7]; 1.61 fold enrichment (6-mer frequency, TF over GST control) in [8]; 1.45 fold enrichment (6-mer frequency, TF over GST control) in test [9]; 1.38 fold enrichment (6-mer frequency, TF over GST control) in test [10]; 1.45 fold enrichment (6-mer frequency, TF over GST control) in test [11]; 1.46 fold enrichment (6-mer frequency, TF over GST control) in test [12]. For the same sequence, the binding signal in test [13] was 1.39 fold enrichment (6-mer frequency, TF over GST control); in [14], 1.32 fold enrichment (6-mer frequency, TF over GST control); in test [15], 1.6 fold enrichment (6-mer frequency, TF over GST control); in test [16], 1.37 fold enrichment (6-mer frequency, TF over GST control); in [17] it was 1.5 fold enrichment (6-mer frequency, TF over GST control); in test [18], 1.53 fold enrichment (6-mer frequency, TF over GST control).
